Drawing on PubChem BioAssay (NCI), this text covers growth for eight molecules.

Among the test systems are DU-145 prostate; K-562 leukemia; MALME-3M melanoma; RXF 393 renal; SF-268 CNS; SF-295 CNS; SF-539 CNS; UACC-257 melanoma; M14 melanoma; HCT-15 colon; HT29 colon; SNB-75 CNS; SNB-19 CNS; U251 CNS; PC-3 prostate; SK-MEL-5 melanoma; UACC-62 melanoma; SK-MEL-28 melanoma.
Experiment in all cases: NCI-60 one-dose screen, 48 h (100 = growth as untreated, 0 = no growth, -100 = all killed)
Holding throughout (conditions): 10 µM unless noted

About 83,000 compounds went through this panel and 20% of them were active in at least one assay; those are over-represented in the sample as a whole.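 Single-dose data. Exposure time 48 hours. Values below 10 considered active.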 Unmarked numbers belong to inactive results. Activity calls are given as the source filed them.

Consider `CCOC(=O)C1=C(N)N(c2ccccc2)C2=C(C(=O)CC(C)(C)C2)C1c1cccc(Cl)c1Cl` (configuration not stated), for which the growth in the experiment with DU-145 prostate was 81%; in the experiment with K-562 leukemia, 59.5%; in the experiment on MALME-3M melanoma it was 77.6%; in the experiment on RXF 393 renal, 53.4%; with SF-268 CNS, 66%; in the experiment on SF-295 CNS it was 53.5%. The growth in the experiment on SF-539 CNS is 32.6%; with UACC-257 melanoma it was 85.4%; with M14 melanoma, 81%; with HCT-15 colon it was 65.8%; in the experiment on HT29 colon, 72.7%; in the experiment with SNB-75 CNS, 56.8%. The growth in the experiment with SNB-19 CNS is 41.7%; in the experiment on U251 CNS, 55.2%; in the experiment with PC-3 prostate it was 35.3%; in the experiment with SK-MEL-5 melanoma, 77.6%; in the experiment on UACC-62 melanoma, 55.6%; with SK-MEL-28 melanoma it was 91%.

In the case of `Cc1cc(C)cc(C(=O)Nc2cccc(-c3cn(-c4ccc(S(N)(=O)=O)cc4)nn3)c2)c1`, the growth is 72.1% with DU-145 prostate; 19.1% in the experiment with K-562 leukemia; 20.4% in the experiment with MALME-3M melanoma; -26.1% (active) in the experiment with RXF 393 renal; 16.6% in the experiment on SF-268 CNS; -36.6% (active) with SF-295 CNS. The growth is -84.3% (active) in the experiment with SF-539 CNS; 76.2% in the experiment with UACC-257 melanoma; 73.4% in the experiment with M14 melanoma; 79% in the experiment with HCT-15 colon; 80.4% with HT29 colon; -7.62% (active) in the experiment with SNB-75 CNS. Besides, the growth in the experiment with U251 CNS was 10.9%; in the experiment on PC-3 prostate, 83%; in the experiment with SK-MEL-5 melanoma, 24.4%; in the experiment on UACC-62 melanoma, 12.2%; with SK-MEL-28 melanoma, 62.4%.

In the case of `N#Cc1c(-c2cccc(O)c2O)cc(-c2ccc3ccccc3c2)[nH]c1=O`, the growth in the experiment on DU-145 prostate was 57%; in the experiment with K-562 leukemia, 67.1%; in the experiment with MALME-3M melanoma it was 59.1%; in the experiment on RXF 393 renal it was 39.3%; in the experiment on SF-268 CNS, 58.6%; with SF-295 CNS, 83.6%. Further, the growth in the experiment with SF-539 CNS is 28.8%; in the experiment on UACC-257 melanoma it was 99.9%; in the experiment with M14 melanoma, 65.1%; in the experiment with HCT-15 colon, 52.8%; with HT29 colon it was 98.2%; with SNB-75 CNS, -6.63% (active). Besides, the growth in the experiment on SNB-19 CNS was 41.1%; in the experiment with U251 CNS, 40.2%; in the experiment with PC-3 prostate, 67.5%; with SK-MEL-5 melanoma it was 45.9%; with SK-MEL-28 melanoma, 45.7%.

In the case of `COc1ccc(/C=C2\C(=O)Nc3ccc(Cl)cc32)cc1OCc1ccccn1`, the growth is 57.5% with DU-145 prostate; 51.6% in the experiment on K-562 leukemia; 38.2% in the experiment on MALME-3M melanoma; 2.03% (active) in the experiment on RXF 393 renal; 44% in the experiment on SF-268 CNS; 38.4% in the experiment with SF-295 CNS. Besides, the growth with SF-539 CNS is -9.35% (active); with UACC-257 melanoma it was 72.6%; with M14 melanoma, 52.8%; in the experiment on HCT-15 colon it was 59.9%; in the experiment with HT29 colon it was 76.5%; in the experiment with SNB-75 CNS, 38.1%. Besides, the growth is 42.4% in the experiment on SNB-19 CNS; -5.73% (active) with U251 CNS; 38.3% in the experiment on PC-3 prostate; 52.4% with SK-MEL-5 melanoma; 20.7% in the experiment with UACC-62 melanoma; 68% with SK-MEL-28 melanoma.

On to `COc1cc(CNC(=O)/C=C/c2ccc3c(c2)OCO3)ccc1OCc1cn(-c2ccc([N+](=O)[O-])cc2)nn1`, for which the growth in the experiment on DU-145 prostate is 103%; in the experiment with K-562 leukemia, 92.8%; with MALME-3M melanoma, 87.6%; in the experiment on RXF 393 renal it was 72.2%; with SF-268 CNS, 86.9%; with SF-295 CNS, 88%. Moreover, the growth is 79.8% in the experiment with SF-539 CNS; 91.5% with UACC-257 melanoma; 92.9% in the experiment on M14 melanoma; 97.3% in the experiment with HCT-15 colon; 121% with HT29 colon; 106% with SNB-75 CNS. Besides, the growth in the experiment on SNB-19 CNS is 86.5%; in the experiment on U251 CNS it was 96.2%; in the experiment on PC-3 prostate, 103%; in the experiment with SK-MEL-5 melanoma it was 89.3%; in the experiment with UACC-62 melanoma it was 78.9%; in the experiment with SK-MEL-28 melanoma, 99.9%.

As for `C[C@H](Nc1nc(NCCc2ccccc2)nc2ccccc12)c1ccccc1`, the growth in the experiment with DU-145 prostate was -85.6% (active); in the experiment with K-562 leukemia it was -43.9% (active); in the experiment on MALME-3M melanoma, -91.7% (active); in the experiment with RXF 393 renal, -90.5% (active); with SF-268 CNS, -70.4% (active); in the experiment with SF-295 CNS, -95.8% (active). Moreover, the growth is -96.2% (active) in the experiment on SF-539 CNS; -76% (active) in the experiment with UACC-257 melanoma; -84.5% (active) in the experiment on M14 melanoma; -91.2% (active) with HCT-15 colon; -90.6% (active) with HT29 colon; -44.6% (active) with SNB-75 CNS. Moreover, the growth in the experiment on SNB-19 CNS is -75% (active); in the experiment on U251 CNS, -77.7% (active); in the experiment on PC-3 prostate, -54.5% (active); in the experiment with SK-MEL-5 melanoma it was -100% (active); in the experiment on UACC-62 melanoma, -95% (active); in the experiment on SK-MEL-28 melanoma it was -98.5% (active).

As for `CC1CCCCN1CCCNC(=O)N/C(N)=N/c1nc2ccccc2s1` (configuration not stated), the growth in the experiment on DU-145 prostate was 72.1%; in the experiment on K-562 leukemia it was -27.6% (active); with MALME-3M melanoma, -93.2% (active); in the experiment with RXF 393 renal, 5.45% (active); with SF-268 CNS it was 49.7%; with SF-295 CNS, 15.3%. In addition, the growth in the experiment on SF-539 CNS was -60.9% (active); with UACC-257 melanoma it was -86.8% (active); with M14 melanoma it was -85.2% (active); in the experiment with HCT-15 colon, -13.6% (active); with HT29 colon it was 3.14% (active); in the experiment on SNB-75 CNS it was 4.11% (active). Also, the growth with SNB-19 CNS is 61.5%; in the experiment on U251 CNS, 40.8%; in the experiment on PC-3 prostate, 31.6%; in the experiment on SK-MEL-5 melanoma, -96.7% (active); in the experiment with UACC-62 melanoma, -84.2% (active); in the experiment on SK-MEL-28 melanoma, -97% (active).

For `N#Cc1c(-c2cccc(Cl)c2Cl)cc(-c2ccc3ccccc3c2)[nH]c1=O`, the growth in the experiment with DU-145 prostate was 75.8%; in the experiment with K-562 leukemia, 91.2%; with MALME-3M melanoma, 66%; with RXF 393 renal, 60.9%; with SF-268 CNS it was 71.8%; with SF-295 CNS, 31.8%. The growth is 79.7% with SF-539 CNS; 94.2% in the experiment with UACC-257 melanoma; 32.5% in the experiment with M14 melanoma; 69.6% in the experiment with HCT-15 colon; 121% with HT29 colon; -12.7% (active) in the experiment with SNB-75 CNS. The growth in the experiment on SNB-19 CNS was 39.2%; in the experiment with U251 CNS, 6.58% (active); in the experiment with PC-3 prostate, 44.4%; in the experiment on SK-MEL-5 melanoma, 85.7%; with UACC-62 melanoma it was 76.2%; in the experiment with SK-MEL-28 melanoma it was 92.8%.
